Assay results published in PubChem BioAssay (EPA / NIEHS).
Active and inactive are the calls of the source. Rule for the calls: active = hit-call score of the fitted dose curve at least 0.9, where 1 is the maximum; inactive = score below 0.9.

Assay: BSK_SAg_Proliferation: Cell Proliferation Assessment in the BioMAP Diversity Plus: SAg Assay (AID 2283095);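 note: relative cell number as total protein by SRB absorbance in sub-confluent culture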
Conditions: primary human HUVEC with PBMC
Outline: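 Cells (endothelium plus PBMC, human primary) were dosed with chemical, cultured 96 h, fixed in 10% TCA and stained with 0.1% SRB. Absorbance at 560 nm gave relative protein, fitted bidirectionally relative to DMSO.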

For `OCC(F)(F)OC(F)(F)C(F)(F)OC(F)(F)C(F)(F)OC(F)(F)CO`, which outcome is on record?
The outcome was “inactive”.

With `CCCCC(CC)COP(=O)(Oc1ccccc1)Oc1ccccc1` (stereo unspecified) as the molecule, how does the AC50 read?
Its AC50 is 20 µM (active).

Which outcome does the source give for `CC(C)(C)c1ccc(O)cc1` here?
Its outcome is “inactive”.

Which AC50 does the source give for `CC(C)(C)c1ccccc1OP(=O)(Oc1ccccc1)Oc1ccccc1` here?
Its AC50 is 10.8 µM (active).

With `COP(=O)(O)OC` as the molecule, how does the outcome read?
Its outcome is “inactive”.

Which outcome does the source give for `O=C(O)C(F)(OC(F)(F)C(F)(F)C(F)(F)F)C(F)(F)F` (stereo unspecified) here?
Its outcome is “inactive”.

With `Cc1cccc(N)c1` as the molecule, how does the outcome read?
The outcome was “inactive”.

With `ClC(Cl)=C(c1ccc(Cl)cc1)c1ccccc1Cl` as the molecule, how does the AC50 read?
Its AC50 is 6.98 µM (active).

With `O=[N+]([O-])c1ccccc1` as the molecule, how does the outcome read?
Its outcome is “inactive”.

For `Nc1ccc(Cl)cc1`, which outcome is on record?
Its outcome is “inactive”.

Which outcome does the source give for `NC(=O)C(F)(F)C(F)(F)F` here?
The outcome was “inactive”.

Which outcome does the source give for `COP(N)(=S)OC` here?
Its outcome is “inactive”.

For `CCCCN(CCCC)N=O`, which outcome is on record?
Its outcome is “inactive”.

Which outcome does the source give for `N#Cc1cc([N+](=O)[O-])ccc1N` here?
Its outcome is “inactive”.

With `CCOP(=S)(OCC)SCn1nnc2ccccc2c1=O` as the molecule, how does the outcome read?
Its outcome is “inactive”.

With `CCN(CC)c1ccccc1` as the molecule, how does the outcome read?
Its outcome is “inactive”.

Which outcome does the source give for `O=C(O)C(Cl)Cl` here?
Its outcome is “inactive”.

Which outcome does the source give for `O=C(O)C(F)(F)OC(F)(F)C(F)(F)OC(F)(F)F` here?
Its outcome is “inactive”.

With `[N-]=[N+]=[N-]` as the molecule, how does the outcome read?
The outcome was “inactive”.

With `O=C(O)C(F)(F)C(F)(F)C(=O)O` as the molecule, how does the outcome read?
The outcome was “inactive”.

Which outcome does the source give for `O=C(O)C(F)(F)OC(F)(F)C(F)(F)OC(F)(F)C(=O)O` here?
Its outcome is “inactive”.

For `OCC1CO1` (stereo unspecified), which outcome is on record?
Its outcome is “inactive”.

For `Nc1cc2c3c(c1)C(c1ccccc1)=N[C@@H](NC(=O)c1cccnc1)C(=O)N3CC2`, which outcome is on record?
The outcome was “inactive”.

With `Nc1ccc([N+](=O)[O-])cc1Cl` as the molecule, how does the outcome read?
The outcome was “inactive”.

With `c1ccc2c(c1)sc1ccccc12` as the molecule, how does the outcome read?
Its outcome is “inactive”.

With `CCCCC(CC)COC(=O)c1c(Br)c(Br)c(Br)c(Br)c1C(=O)OCC(CC)CCCC` (stereo unspecified) as the molecule, how does the outcome read?
Its outcome is “inactive”.

Which AC50 does the source give for `CCOP(=S)(OCC)SCSc1ccc(Cl)cc1` here?
The AC50 was 14.2 µM (active).

For `COP(=O)(CCC(=O)NCO)OC`, which outcome is on record?
Its outcome is “inactive”.

Assay: BSK_SAg_SRB: Viability Assessment in the BioMAP Diversity Plus: SAg Assay (AID 2283096);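 note: cells read one day after compound addition; hits may be either gain or loss of signal compared with DMSO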
Conditions: primary human HUVEC with PBMC
Outline: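 Endothelial/PBMC primary human co-culture; compound 24 h; fix 10% TCA, stain 0.1% SRB, A560; protein content as cytotoxicity proxy; bidirectional curve fit, DMSO = baseline.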

For `OCC(F)(F)OC(F)(F)C(F)(F)OC(F)(F)C(F)(F)OC(F)(F)CO`, which outcome is on record?
The outcome was “inactive”.

With `CCCCC(CC)COP(=O)(Oc1ccccc1)Oc1ccccc1` (stereo unspecified) as the molecule, how does the outcome read?
The outcome was “inactive”.

For `CC(C)(C)c1ccc(O)cc1`, which outcome is on record?
The outcome was “inactive”.

For `CC(C)(C)c1ccccc1OP(=O)(Oc1ccccc1)Oc1ccccc1`, which AC50 is on record?
Its AC50 is 30.7 µM (active).

For `COP(=O)(O)OC`, which outcome is on record?
The outcome was “inactive”.

For `O=C(O)C(F)(OC(F)(F)C(F)(F)C(F)(F)F)C(F)(F)F` (stereo unspecified), which outcome is on record?
The outcome was “inactive”.

Which outcome does the source give for `Cc1cccc(N)c1` here?
The outcome was “inactive”.

For `ClC(Cl)=C(c1ccc(Cl)cc1)c1ccccc1Cl`, which AC50 is on record?
The AC50 was 30.3 µM (active).

Which outcome does the source give for `O=[N+]([O-])c1ccccc1` here?
Its outcome is “inactive”.

With `Nc1ccc(Cl)cc1` as the molecule, how does the outcome read?
The outcome was “inactive”.

Which outcome does the source give for `NC(=O)C(F)(F)C(F)(F)F` here?
The outcome was “inactive”.

Which outcome does the source give for `COP(N)(=S)OC` here?
Its outcome is “inactive”.

Which outcome does the source give for `CCCCN(CCCC)N=O` here?
Its outcome is “inactive”.

Which outcome does the source give for `N#Cc1cc([N+](=O)[O-])ccc1N` here?
Its outcome is “inactive”.

With `CCOP(=S)(OCC)SCn1nnc2ccccc2c1=O` as the molecule, how does the outcome read?
Its outcome is “inactive”.

With `CCN(CC)c1ccccc1` as the molecule, how does the outcome read?
The outcome was “inactive”.

Which outcome does the source give for `O=C(O)C(Cl)Cl` here?
Its outcome is “inactive”.

For `O=C(O)C(F)(F)OC(F)(F)C(F)(F)OC(F)(F)F`, which outcome is on record?
The outcome was “inactive”.

With `[N-]=[N+]=[N-]` as the molecule, how does the outcome read?
The outcome was “inactive”.

With `O=C(O)C(F)(F)C(F)(F)C(=O)O` as the molecule, how does the outcome read?
Its outcome is “inactive”.

For `O=C(O)C(F)(F)OC(F)(F)C(F)(F)OC(F)(F)C(=O)O`, which outcome is on record?
The outcome was “inactive”.

Which outcome does the source give for `OCC1CO1` (stereo unspecified) here?
The outcome was “inactive”.

With `Nc1cc2c3c(c1)C(c1ccccc1)=N[C@@H](NC(=O)c1cccnc1)C(=O)N3CC2` as the molecule, how does the outcome read?
The outcome was “inactive”.

For `Nc1ccc([N+](=O)[O-])cc1Cl`, which outcome is on record?
Its outcome is “inactive”.

With `c1ccc2c(c1)sc1ccccc12` as the molecule, how does the outcome read?
The outcome was “inactive”.

With `CCCCC(CC)COC(=O)c1c(Br)c(Br)c(Br)c(Br)c1C(=O)OCC(CC)CCCC` (stereo unspecified) as the molecule, how does the outcome read?
The outcome was “inactive”.

Which outcome does the source give for `CCOP(=S)(OCC)SCSc1ccc(Cl)cc1` here?
Its outcome is “inactive”.

Which outcome does the source give for `COP(=O)(CCC(=O)NCO)OC` here?
The outcome was “inactive”.
